Results filed as inconclusive are left out. Calls of active or inactive are those of the source. Rule for the calls: active = hit-call score of the fitted dose curve at least 0.9, where 1 is the maximum; inconclusive = response in the unintended direction; inactive = score below 0.9.
Read-out: sulfotransferase (SULT2A), SULT2A1 (gene 6822)
Assay: CLD_SULT2A_24hr: CellzDirect (CLD) Gene Expression Assay for sulfotransferase (SULT2A) at 24 hours (AID 2283694)
Procedure: CLD_24hr is a cell-based, multiplexed-readout assay that uses hepatocyte, a human liver primary cell, with measurements taken at 24 hours after chemical dosing in a 96-well plate.CLD_SULT2A_24hr is one of 16 assay component(s) measured or calculated from the CLD_24hr assay. It is designed to make measurements of mRNA induction, a form of inducible reporter, as detected with chemiluminescence signals by Quantitative Nuclease Protection Assay (qNPA) technology.Data from the assay component CLD_SULT2A_24hr was analyzed at the endpoint, CLD_SULT2A_24hr, in the positive analysis fitting direction relative to DMSO as the negative control and baseline of activity. Using a type of inducible reporter, gain-of-signal activity can be used to understand changes in the reporter gene as they relate to the gene SULT2A1. Furthermore, this assay endpoint can be referred to as a primary readout. To generalize the intended target to other relatable targets, this assay endpoint is annotated to the transferase intended target family, where subfamily is sulfotransferase.
Human hepatocyte cultures were treated daily for two consecutive days with fresh dosing solutions containing appropriate concentrations of the 320 ToxCast chemicals (chemical identities were blinded to CellzDirect and other ToxCast collaborators), vehicle control (0.2% DMSO), and positive control inducers as summarized in Table 1. Due to the large number of treatment groups and chemicals examined, the ToxCast chemicals were divided into two groups (spanning two independent cultures of hepatocytes from separate donor preparations (Hu778: ToxCast plates 1 and 2; Hu776: ToxCast plates 3 and 4). Each preparation of human hepatocyte cultures was treated with respective vehicle control, medium only control, set of six positive controls/reference chemicals for the five hepatic receptor pathways, and a subset of eight of the ToxCast chemicals (indoxacarb, pyrithiobac-sodium, norflurazon, cyhalofop-butyl, methomyl, thiram, acetochlor, and propiconazole). These replicate data, coupled with internal replicates designed within the blinded ToxCast chemical library, provided additional data to evaluate interindividual differences between hepatocyte preparations and their potential impact on chemical profiles.Cell morphology and integrity were evaluated using phase-contrast microscopy as an indicator of hepatocyte cell health (Tyson & Green, 1987). Cultures for each treatment group (i.e., media, vehicle [0.2% DMSO], positive control inducers [multiple concentrations], and the ToxCast chemicals [multiple concentrations]) were observed and cell morphology was assessed relative to vehicle control cultures at each harvest time point (0, 6, 24, or 48 h). […] Images were evaluated at the conclusion of the study to assess changes in cell integrity and account for the effects of chemical exposure on uncharacteristic changes in concentration-dependent gene expression profiles. The results from these determinations of apparent cytotoxicity were annotated (yes/no) alongside the corresponding qNPA data for reference.At the conclusion of each treatment period, hepatocyte cultures (96-well) were washed with 1 volume of HBSS, lysed by addition of 25 ul ArrayPlate lysis buffer (HTG, Tucson, AZ), and 70 ul/well of Denaturation Oil, denatured by incubation at 95C for 10 min, and frozen at approximately -70C until analysis by nuclease protection assay (qNPA) (Roberts et al., 2007). For qNPA analysis, cell lysates were thawed at 50C for approximately 30 min, qNPA probes were added, and samples were incubated at 95C for 10 min to begin the detection process by denaturing the target RNA, dissociating the duplexes and secondary structure hybridization. At the conclusion of the hybridization period, S1 nuclease reagent was added to each sample to digest all nonprotected nucleotides at 50C for 60-90 min. […]

Row | Compound | outcome
1 | CCCCCOC(=O)COc1cc(N2C(=O)C3=C(CCCC3)C2=O)c(F)cc1Cl | inactive
2 | CSC(=O)c1cccc2nnsc12 | inactive
3 | CCOC(=O)C(C)Oc1ccc(Oc2nc3ccc(Cl)cc3o2)cc1 (stereo not given) | inactive
4 | C#CCOC(=O)[C@@H](C)Oc1ccc(Oc2ncc(Cl)cc2F)cc1 | inactive
5 | CCCCOC(=O)C(C)Oc1ccc(Oc2ccc(C(F)(F)F)cn2)cc1 (stereo not given) | inactive
6 | CCOC(=O)NCCOc1ccc(Oc2ccccc2)cc1 | inactive
7 | O=C(O)C1(C(=O)Nc2ccc(Cl)cc2Cl)CC1 | inactive
8 | Cc1nn(C)c(Oc2ccccc2)c1C=NOCc1ccc(C(=O)OC(C)(C)C)cc1 | inactive
9 | c1ccc(Nc2ccccc2)cc1 | inactive
10 | COC(=O)CSc1cc(N=c2sc(=O)n3n2CCCC3)c(F)cc1Cl | inactive
11 | CCCCOC(=O)[C@@H](C)Oc1ccc(Oc2ccc(C(F)(F)F)cn2)cc1 | inactive
12 | CC(C)(C)[C@@H](O)[C@@H](Cc1ccc(Cl)cc1)n1cncn1 | inactive
13 | COC(=O)c1ccccc1S(=O)(=O)NC(=O)Nc1nc(OC(F)F)cc(OC(F)F)n1 | inactive
14 | COCCO | inactive
15 | OB(O)O | inactive
16 | CCCCC(CC)COC(=O)c1ccccc1C(=O)O (stereo not given) | inactive
17 | CCC(C)OC(=O)N1CCCCC1CCO (stereo not given) | inactive
18 | COc1c(Cl)ccc(Cl)c1C(=O)O | inactive

Row | Compound | outcome
19 | O=C(Nc1ccc([N+](=O)[O-])cc1Cl)c1cc(Cl)ccc1O | inactive
20 | COC(=O)c1c(Cl)nn(C)c1S(=O)(=O)NC(=O)Nc1nc(OC)cc(OC)n1 | inactive
21 | CN(C)C(=O)Nc1ccc(Cl)c(Cl)c1 | inactive
22 | CCCCCCC(C)OC(=O)COc1nc(F)c(Cl)c(N)c1Cl (stereo not given) | inactive
23 | CCCOC(=O)c1ccc(C(=O)OCCC)nc1 | inactive
24 | COC(=O)c1ccccc1C(=O)O | inactive
25 | CCCOC(=O)NCCCN(C)C | inactive
26 | Oc1ccc(C(c2ccc(O)cc2)C(Cl)(Cl)Cl)cc1 | inactive
27 | CCOC(=O)[C@H](C)Oc1ccc(Oc2nc3ccc(Cl)cc3o2)cc1 | inactive
28 | CC(C)(c1ccc(O)cc1)c1ccc(O)cc1 | inactive
29 | CCOC(=O)C(C)Oc1ccc(Oc2cnc3cc(Cl)ccc3n2)cc1 (stereo not given) | inactive
30 | CCCCC(CC)CN1C(=O)C2C3C=CC(C3)C2C1=O (stereo not given) | inactive
31 | COC(=O)c1cccc(C)c1S(=O)(=O)NC(=O)Nc1nc(OCC(F)(F)F)nc(N(C)C)n1 | inactive
32 | CCCCOCCOCCOCc1cc2c(cc1CCC)OCO2 | inactive
33 | CCCN(CCC)C(=O)SCC | inactive
34 | N#CSCSc1nc2ccccc2s1 | inactive
35 | CCCN(CCC)c1c([N+](=O)[O-])cc(C(F)(F)F)c(N)c1[N+](=O)[O-] | inactive
